Values joined by “and” are separate entries in the source; they are usually repeats but may differ in a detail not shown here. Equal entries are not always repeated. Inconclusive results are not listed. A call without a number means that no potency is given here. A structure can be active in one record and inactive in another. Active and inactive are the calls of the source. Unless noted, calls come from the whole dose curve; as a rule, active = well fitted curve in the direction sought with a large enough effect in the repeat runs; inconclusive = weak or mixed curves; inactive = no such curve, though single readings can be large; an effect the other way counts as inactive or inconclusive.
How the values were obtained:
[1] = qHTS assay for small molecule agonists of the p53 signaling pathway (AID 651631; calls by dose curve; note: nearly all actives have a fitted effect of over 15% in size; note: potency is the fitted concentration of half-maximal effect)
Outline: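 Fluorescence intensity from cleaved LiveBLAzer B/G substrate (2 h, room temperature) served as the signal. Beforehand, HCT-116 reporter cells bearing p53 response elements were treated 16 h at 37 °C with DMSO-dissolved compounds.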

[2] = qHTS assay for small molecules that induce genotoxicity in human embryonic kidney cells expressing luciferase-tagged ATAD5 (AID 651632); note: nearly all actives have a fitted effect of over 15% in size
Outline: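 A rise in luciferase signal from ATAD5-tagged HEK293T cells marks genetic stress. Cells were exposed to compounds for 16 hr at 37C, 5% CO2, then luciferase was quantified after a 30 min room-temperature incubation with Amplite.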

[3] = qHTS assay for small molecule agonists of the p53 signaling pathway - cell viability (AID 651633; calls by dose curve; note: nearly all actives have a fitted effect of over 30% in size; note: potency is the fitted concentration of half-maximal effect)
Outline: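 p53RE-bla cells, seeded at 4,000 per well and rested 5 h at 37 C/5% CO2, received compounds in DMSO for 16 h at 37 C. CellTiter-Glo was then added, and luminescence was read after 30 min at room temperature to gauge cytotoxicity.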

[4] = qHTS assay for small molecules that induce genotoxicity in human embryonic kidney cells expressing luciferase-tagged ATAD5 - cell viability (AID 651634; calls by dose curve; note: nearly all actives have a fitted effect of over 25% in size; note: potency is the fitted concentration of half-maximal effect)
Outline: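 Cytotoxicity counter-readout: after 15.5 hr compound treatment at 37C, live-cell protease activity in ATAD5-luciferase HEK293T cells measured by CellTiter-Fluor fluorescence, 30 min development at 37C.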

[5] = qHTS assay for small molecule disruptors of the mitochondrial membrane potential - cell viability (AID 720634; calls by dose curve; note: nearly all actives have a fitted effect of over 20% in size; note: potency is the fitted concentration of half-maximal effect)
Outline: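 Cytotoxicity was quantified from ATP content by CellTiter-Glo luminescence in the same wells as the MMP dye read-out. HepG2 (2,000 cells/well) were plated overnight and exposed to compounds for 1 hr at 37 C.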

[6] = qHTS assay to test for compound auto fluorescence at 590 nm (red) in HepG2 cells (AID 720674)
Outline: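 Intrinsic compound fluorescence in the red window (Ex/Em 540/590 nm) is measured in attached HepG2 cells exposed for 1 hr, DMSO vehicle as baseline, benchmarked to Rose Bengal sodium.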

[7] = qHTS assay to test for compound auto fluorescence at 535 nm (green) in HepG2 cells (AID 720675)
[8] = qHTS assay to test for compound auto fluorescence at 460 nm (blue) in HEK293 cells (AID 720678)
Outline: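 Triamterene serves as the blue fluorophore standard. Compound signal at 405/460 nm is read in HEK293 wells (2,000 cells, 10% dialyzed FBS) after overnight treatment at 37C.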

[9] = qHTS assay to test for compound auto fluorescence at 590 nm (red) in HEK293 cells (AID 720679)
Outline: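 We plated HEK293 cells in 10% dialyzed FBS medium, let them adhere for 4-5 hr, then added 23 nL compound. Overnight at 37C and 5% CO2 preceded fluorescence measurement at 540/590nm.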

[10] = qHTS assay for small molecule disruptors of the mitochondrial membrane potential (AID 720635); note: potency is the fitted concentration of half-maximal effect
Outline: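 HepG2 cells (2,000/well) attached overnight at 37C, then took compound for 1 hr at 37C, 5% CO2. Mito-MPS dye was added for 30 min; fluorescence was read at 490/535 nm (monomers) and 540/590 nm (aggregates).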

## CCCCC/C=C\C/C=C\CCCCCCCC(=O)OC
[1]
  Potency: inactive
[2]
  Potency: inactive
[3]
  Potency: inactive
[4]
  Potency: inactive
[5]
  Potency: inactive
[6]
  outcome: inactive
[7]
  outcome: inactive
[8]
  Potency: inactive
[9]
  outcome: inactive

## Oc1c(Cl)cc(Cl)c(Cl)c1Cl
[1]
  Potency: 16.9 µM (active)
[2]
  Potency: inactive
[3]
  Potency: inactive and 61.1 µM (active)
[10]
  Potency: 11.9 µM (active) and 19.3 µM (active)
[6]
  outcome: inactive
[7]
  outcome: inactive
[8]
  Potency: inactive
[9]
  outcome: inactive

## CCC(=O)O
[1]
  Potency: inactive
[2]
  Potency: inactive
[3]
  Potency: inactive
[4]
  Potency: inactive
[6]
  outcome: inactive
[7]
  outcome: inactive
[8]
  Potency: inactive
[9]
  outcome: inactive

## CCCCC(CC)COC(=O)CCCCCCCC(=O)OCC(CC)CCCC (stereo not drawn)
[1]
  Potency: inactive
[2]
  Potency: inactive
[3]
  Potency: inactive
[4]
  Potency: inactive
[5]
  Potency: inactive
[6]
  outcome: inactive
[7]
  outcome: inactive
[8]
  Potency: inactive
[9]
  outcome: inactive

## CCc1ccc(O)cc1
[1]
  Potency: inactive
[2]
  Potency: inactive
[3]
  Potency: inactive
[4]
  Potency: inactive
[5]
  Potency: inactive
[10]
  Potency: 54.7 µM (active)
[6]
  outcome: inactive
[7]
  outcome: inactive
[8]
  Potency: inactive
[9]
  outcome: inactive

## S=c1nc[nH]c2nc[nH]c12
[1]
  Potency: 8.41 µM (active) and 5.31 µM (active)
[2]
  Potency: inactive
[3]
  Potency: 1.88 µM (active) and 1.19 µM (active)
[4]
  Potency: inactive
[5]
  Potency: inactive
[10]
  Potency: inactive
[6]
  outcome: inactive
[7]
  outcome: inactive
[8]
  Potency: inactive
[9]
  outcome: inactive

## C/C=C(C)/C=C/C=C(C)C
[1]
  Potency: inactive
[2]
  Potency: inactive
[3]
  Potency: inactive
[4]
  Potency: inactive
[5]
  Potency: inactive
[6]
  outcome: inactive
[7]
  outcome: inactive
[8]
  Potency: inactive
[9]
  outcome: inactive

## O=Nc1ccc(O)cc1
[2]
  Potency: inactive
[3]
  Potency: inactive
[4]
  Potency: inactive
[5]
  Potency: inactive
[10]
  Potency: 670 nM (active) and 13.7 µM (active)
[6]
  outcome: inactive
[7]
  outcome: inactive
[8]
  Potency: inactive
[9]
  outcome: inactive

## CS(=O)(=O)Nc1ccc([N+](=O)[O-])cc1Oc1ccccc1
[1]
  Potency: inactive
[3]
  Potency: inactive
[6]
  outcome: inactive
[7]
  outcome: inactive
[8]
  Potency: inactive
[9]
  outcome: inactive

## O=[N+]([O-])c1cc(N(CCO)CCO)ccc1NCCO
[1]
  Potency: inactive
[3]
  Potency: inactive
[5]
  Potency: inactive
[6]
  outcome: inactive
[7]
  outcome: inactive
[8]
  Potency: inactive
[9]
  outcome: inactive

## CC(C)(N=C=O)c1cccc(C(C)(C)N=C=O)c1
[2]
  Potency: inactive
[3]
  Potency: inactive
[4]
  Potency: inactive
[5]
  Potency: inactive
[6]
  outcome: inactive
[7]
  outcome: inactive
[8]
  Potency: inactive
[9]
  outcome: inactive

## OC1CCCC1
[2]
  Potency: inactive
[3]
  Potency: inactive
[4]
  Potency: inactive
[5]
  Potency: inactive
[10]
  Potency: inactive
[6]
  outcome: inactive
[7]
  outcome: inactive
[8]
  Potency: inactive
[9]
  outcome: inactive

## CCCCCC/C=C/CCCCCCCC(=O)O
[2]
  Potency: inactive
[3]
  Potency: inactive
[4]
  Potency: inactive
[5]
  Potency: inactive
[10]
  Potency: inactive
[6]
  outcome: inactive
[7]
  outcome: inactive
[8]
  Potency: inactive
[9]
  outcome: inactive

## CC(=O)[C@@]1(O)CC[C@H]2[C@@H]3CCC4=CC(=O)CC[C@]4(C)[C@H]3CC[C@@]21C
[2]
  Potency: inactive
[4]
  Potency: inactive
[5]
  Potency: inactive
[10]
  Potency: inactive
[6]
  outcome: inactive
[7]
  outcome: inactive
[8]
  Potency: inactive
[9]
  outcome: inactive

## CC1=CC[C@H]2C[C@@H]1C2(C)C
[2]
  Potency: inactive
[3]
  Potency: inactive
[4]
  Potency: inactive
[6]
  outcome: inactive
[7]
  outcome: inactive
[8]
  Potency: inactive
[9]
  outcome: inactive

## Cc1cc(NS(=O)(=O)c2ccc(N)cc2)no1
[5]
  Potency: inactive
[10]
  Potency: inactive
[6]
  outcome: inactive
[7]
  outcome: inactive
[8]
  Potency: inactive
[9]
  outcome: inactive

## CC1COc2ccccc2N1C(=O)C(Cl)Cl (stereo not drawn)
[3]
  Potency: inactive
[4]
  Potency: inactive
[5]
  Potency: inactive
[6]
  outcome: inactive
[7]
  outcome: inactive
[8]
  Potency: inactive
[9]
  outcome: inactive

## CC(C)n1c(/C=C/[C@@H](O)C[C@@H](O)CC(=O)O)c(-c2ccc(F)cc2)c2ccccc21
[3]
  Potency: inactive
[5]
  Potency: inactive
[10]
  Potency: 26.6 µM (active)
[6]
  outcome: inactive
[7]
  outcome: inactive
[8]
  Potency: inactive
[9]
  outcome: inactive

## CC(C)(C)C(=O)C1C(=O)c2ccccc2C1=O
[2]
  Potency: inactive
[3]
  Potency: inactive
[4]
  Potency: 17.1 µM (active) and 7.7 µM (active)
[5]
  Potency: inactive
[10]
  Potency: 10.8 µM (active) and 6.11 µM (active)
[6]
  outcome: inactive
[7]
  outcome: inactive
[8]
  Potency: inactive
[9]
  outcome: inactive

## CCCCCCCCCCCCOCC1CO1 (stereo not drawn)
[2]
  Potency: inactive
[3]
  Potency: inactive
[4]
  Potency: inactive
[5]
  Potency: inactive
[10]
  Potency: inactive
[6]
  outcome: inactive
[7]
  outcome: inactive
[8]
  Potency: inactive
[9]
  outcome: inactive

## CCCCCCCCCCC=CC1CC(=O)OC1=O (stereo not drawn)
[3]
  Potency: 61.4 µM (active) and inactive
[4]
  Potency: inactive
[5]
  Potency: inactive
[10]
  Potency: 68.9 µM (active)
[6]
  outcome: inactive
[7]
  outcome: inactive
[8]
  Potency: inactive
[9]
  outcome: inactive

## CC1CC(OC(=O)c2ccccc2O)CC(C)(C)C1 (stereo not drawn)
[1]
  Potency: inactive
[3]
  Potency: inactive
[4]
  Potency: inactive
[5]
  Potency: inactive
[10]
  Potency: 27 µM (active)
[6]
  outcome: inactive
[7]
  outcome: inactive
[8]
  Potency: inactive
[9]
  outcome: inactive

## CCCCCCCCCC(=O)O
[2]
  Potency: inactive
[3]
  Potency: inactive
[4]
  Potency: inactive
[6]
  outcome: inactive
[7]
  outcome: inactive
[8]
  Potency: inactive
[9]
  outcome: inactive

## Oc1ccc2ccccc2c1N=Nc1ccccc1
[2]
  Potency: inactive
[3]
  Potency: inactive
[4]
  Potency: 30.6 µM (active) and 48.6 µM (active)
[5]
  Potency: 27.3 µM (active)
[10]
  Potency: 3.06 µM (active) and 6.11 µM (active)
[6]
  outcome: inactive
[7]
  outcome: inactive
[8]
  Potency: inactive
[9]
  outcome: inactive

## CN(C)c1cccc(O)c1
[2]
  Potency: inactive
[3]
  Potency: inactive
[4]
  Potency: inactive
[5]
  Potency: inactive
[10]
  Potency: 10.9 µM (active)
[6]
  outcome: inactive
[7]
  outcome: inactive
[8]
  Potency: inactive
[9]
  outcome: inactive

## CCCCCCC(C)(C)S
[2]
  Potency: inactive
[4]
  Potency: inactive
[5]
  Potency: inactive
[10]
  Potency: inactive
[6]
  outcome: inactive
[7]
  outcome: inactive
[8]
  Potency: inactive
[9]
  outcome: inactive

## C=C1CC[C@H](O)CC1=C/C=C1\CCC[C@]2(C)[C@@H]([C@H](C)/C=C/[C@H](C)C(C)C)CC[C@@H]12
[2]
  Potency: inactive
[3]
  Potency: 54 µM (active) and 68.6 µM (active)
[4]
  Potency: inactive
[5]
  Potency: inactive
[10]
  Potency: inactive and 60.6 µM (active)
[6]
  outcome: inactive
[7]
  outcome: inactive
[8]
  Potency: inactive
[9]
  outcome: inactive

Reference: PubChem BioAssay (Tox21)
